The values that follow come from PubChem BioAssay (EPA / NIEHS).

Results filed as inconclusive are left out. The source made the active and inactive calls. Rule for the calls, unless noted: active = hit-call score of the fitted dose curve at least 0.9, where 1 is the maximum; inactive = score below 0.9.

A short description of test [1]: ATG_Oct_MLP_CIS: Attagene CIS-FACTORIAL HepG2 Assay for human Octamer-Binding Transcription Factor (Oct) (AID 2282993). To be noted: HepG2 Attagene cis-factorial Oct reporter, mRNA; actives raise or lower the signal. The procedure, abridged: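 HepG2, transient MRTU transfection, cis promoter elements; 24 h dosing; RT-PCR/CE fluorescence read-out of reporter mRNA; fit both directions vs DMSO.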

The target in test [2] is Cellular tumor antigen p53 (Homo sapiens) (UniProt P04637). Kind of test: ATG_p53_CIS: Attagene CIS-FACTORIAL HepG2 Assay for human p53 Transcription Factor (AID 2282994). To be noted: HepG2 p53 cis-element reporter, Attagene mRNA; actives raise or lower the signal. The procedure, abridged: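 HepG2, transient MRTU transfection (cis promoter elements, endogenous TFs); 24 h dosing; RNA isolation, RT-PCR, 6-FAM primer extension, HpaI digest, CE fluorescence; bidirectional fit vs DMSO.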

Test [3] is described as follows: BSK_3C_TissueFactor: BioMAP Diversity Plus: 3C Assay for Tissue Factor Biomarker Activity (AID 2282997). To be noted: BioMAP 3C HUVEC, tissue factor biomarker readout; actives raise or lower the signal. The procedure, abridged: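 HUVEC were treated 24 h, then surface tissue factor measured by ELISA and fitted bidirectionally against DMSO. Parallel SRB total-protein staining assessed overt cytotoxicity at the same time point.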

Test [4] can be described thus: BSK_3C_uPAR: BioMAP Diversity Plus: 3C Assay for Urokinase-type plasminogen activator receptor (uPAR) Biomarker Activity (AID 2282998). To be noted: BioMAP 3C HUVEC, uPAR biomarker ELISA; actives raise or lower the signal. An outline of the steps:
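A multiplexed primary-cell system built on human umbilical vein endothelium was used, with chemical present for 24 h before reading. Cell-surface uPAR was detected by ELISA; signal change in either direction counted against DMSO.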
A general note: An ELISA detects its analyte on a solid surface through an enzyme-linked reagent.

Test [5] can be described thus: BSK_3C_VCAM1: BioMAP Diversity Plus: 3C Assay for Vascular cell adhesion molecule 1 (VCAM1) Biomarker Activity (AID 2282999). The settings on record: BioMAP 3C HUVEC, VCAM1 ELISA, cytokine-stimulated; actives raise or lower the signal. An outline of the steps: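 Human umbilical vein endothelial cells were dosed with compound for 24 h, after which cell-surface VCAM-1 was quantified by ELISA. Bidirectional curve fitting used DMSO as negative control and activity baseline.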

A short description of test [6]: BSK_4H_Eotaxin3: BioMAP Diversity Plus: 4H Assay for Eotaxin 3 Biomarker Activity (AID 2283000).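 Note: CCL26 protein level quantified by ELISA in parallel with SRB cytotoxicity check.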 To be noted: primary human endothelial cells (HUVEC); actives raise or lower the signal. The procedure, abridged: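 Eotaxin-3 (CCL26) levels were measured by ELISA in HUVEC primary cultures 24 h post-dosing. Gain or loss of signal was fitted in both directions, with DMSO serving as baseline and negative control.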

Read-out in test [7]: Intercellular Adhesion Molecule 1 (ICAM1), ICAM1 (gene 3383)
The test is described as follows: BSK_3C_ICAM1: BioMAP Diversity Plus: 3C Assay for Intercellular Adhesion Molecule 1 (ICAM1) Biomarker Activity (AID 2283003). The settings on record: primary human endothelial cells (HUVEC); actives raise or lower the signal. The procedure, abridged:
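HUVEC primary cells stimulated under 3C conditions; ICAM1 measured by ELISA 24 h after compound dosing. Curves fitted bidirectionally against the DMSO baseline. Overt cytotoxicity checked by SRB staining of parallel cultures.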

Test [8] can be described thus: BSK_3C_Proliferation: Cell Proliferation Assessment in the BioMAP Diversity Plus: 3C Assay (AID 2283006). To be noted: primary human endothelial cells (HUVEC). The procedure, abridged:
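Subconfluent HUVEC (3C system) cultured with chemical; relative cell number read at 48 h by sulforhodamine B total-protein staining (0.1% SRB after 10% TCA fixation, 560 nm). Bidirectional fit relative to DMSO.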

The target in test [9] is Peroxisome proliferator-activated receptor gamma (Homo sapiens) (UniProt P37231). The test is described as follows: ATG_PPARg_TRANS: Attagene TRANS-FACTORIAL HepG2 Assay for human Peroxisome Proliferator-activated Receptor-gamma (PPARg) (AID 2283007; active = hit-call score of the fitted dose curve at least 0.9, where 1 is the maximum). An outline of the steps: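 Twenty-four hours after chemical dosing of transiently transfected HepG2 cells, isolated RNA was converted to cDNA, reporter sequences amplified and 6-FAM-labelled, then HpaI-digested and analysed by capillary electrophoresis. Signal increase against DMSO was fitted.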

In test [10] the target is Nuclear receptor subfamily 1 group I member 2 (Homo sapiens) (UniProt O75469). Kind of test: ATG_PXR_TRANS: Attagene TRANS-FACTORIAL HepG2 Assay for human Pregnane X Receptor (PXR) (AID 2283008; active = hit-call score of the fitted dose curve at least 0.9, where 1 is the maximum). The procedure, abridged: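 Read-out is fluorescence of labelled reporter cDNA fragments separated by capillary electrophoresis after RT-PCR and HpaI digestion. Source: HepG2 cells carrying PXR-GAL4/UAS reporter constructs, treated 24 h; activity fitted upward relative to DMSO.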

Read-out in test [11]: E-selectin (Homo sapiens) (UniProt P16581)
Kind of test: BSK_3C_Eselectin: BioMAP Diversity Plus: 3C Assay for Eselectin Biomarker Activity (AID 2283015).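 Note: cell surface E-selectin protein quantified by ELISA 24 h after dosing.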 The settings on record: primary human endothelial cells (HUVEC); actives raise or lower the signal. An outline of the steps: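 Primary human umbilical vein endothelial cells (3C system), read 24 h after compound addition; E-selectin measured by ELISA. Bidirectional curve fitting against DMSO baseline; cytotoxicity by parallel SRB total-protein staining.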

Read-out in test [12]: Interleukin-1 alpha (IL1a), IL1A (gene 3552)
The test is described as follows: BSK_BE3C_IL1a: BioMAP Diversity Plus: BE3C Assay for Interleukin-1 alpha (IL1a) Biomarker Activity (AID 2283016). The settings on record: primary human bronchial epithelial cells; actives raise or lower the signal. An outline of the steps:
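Human primary bronchial epithelial cells, 24 h chemical exposure; IL-1a quantified by ELISA, fitted bidirectionally against DMSO. Cytotoxicity assessed in parallel by SRB total-protein staining at the time of measurement.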

Test [13] concerns the target human RAR-related Orphan Receptor gamma (RORg), RORC (gene 6097) (UniProt P51449). The test is described as follows: ATG_RORg_TRANS: Attagene TRANS-FACTORIAL HepG2 Assay for human RAR-related Orphan Receptor gamma (RORg) (AID 2283011; active = hit-call score of the fitted dose curve at least 0.9, where 1 is the maximum). The procedure, abridged:
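HepG2 cells transiently transfected with GAL4-UAS reporter units and chimeric RORg-Gal4 construct; after 24 h chemical exposure, reporter mRNA measured by RT-PCR with fluorescent capillary electrophoresis, gain of signal fitted against DMSO.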

Test [14] deals with human Retinoid X Receptor beta (RXRb), RXRB (gene 6257) (UniProt P28702). The test is described as follows: ATG_RXRb_TRANS: Attagene TRANS-FACTORIAL HepG2 Assay for human Retinoid X Receptor beta (RXRb) (AID 2283013; active = hit-call score of the fitted dose curve at least 0.9, where 1 is the maximum). The procedure, abridged:
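HepG2 cells were transiently transfected with multiplexed GAL4-UAS reporters and a chimeric RXRb-Gal4 construct, then exposed for 24 h. Reporter mRNA was quantified by RT-PCR, FAM labeling, HpaI digestion and capillary electrophoresis; gain of signal was scored against DMSO.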

In test [15] the target is human Peroxisome Proliferator-activated Receptor alpha (PPARa), PPARA (gene 5465) (UniProt Q07869). Kind of test: ATG_PPARa_TRANS: Attagene TRANS-FACTORIAL HepG2 Assay for human Peroxisome Proliferator-activated Receptor alpha (PPARa) (AID 2283001; active = hit-call score of the fitted dose curve at least 0.9, where 1 is the maximum). The procedure, abridged:
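Gain-of-signal endpoint: reporter mRNA induction relative to DMSO, detected by fluorescent RT-PCR and capillary electrophoresis. HepG2 cells transiently carried GAL4-UAS-driven reporter units plus NR-Gal4 fusion; exposure lasted 24 h.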

In test [16] the target is human RAR-related Orphan Receptor beta (RORb), RORB (gene 6096) (UniProt Q92753). Kind of test: ATG_RORb_TRANS: Attagene TRANS-FACTORIAL HepG2 Assay for human RAR-related Orphan Receptor beta (RORb) (AID 2283010; active = hit-call score of the fitted dose curve at least 0.9, where 1 is the maximum). An outline of the steps:
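HepG2 cells transiently transfected with GAL4-UAS reporter units expressing chimeric NR-Gal4 protein; reporter mRNA measured 24 h after dosing by RT-PCR, 6-FAM labelling and capillary electrophoresis. Gain-of-signal fitted relative to DMSO baseline.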

The target of test [17] is human Thyroid Receptor alpha (THRa1), THRA (gene 7067) (UniProt P10827). The test is described as follows: ATG_THRa1_TRANS: Attagene TRANS-FACTORIAL HepG2 Assay for human Thyroid Receptor alpha (THRa1) (AID 2283014; active = hit-call score of the fitted dose curve at least 0.9, where 1 is the maximum). The procedure, abridged:
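HepG2 cells transiently transfected with chimeric NR-Gal4 and GAL4-UAS reporter units, dosed 24 h. Reporter mRNA quantified by RT-PCR, fluorescent labeling, HpaI digestion and capillary electrophoresis; gain-of-signal fit versus DMSO.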

The target in test [18] is Retinoic acid receptor RXR-alpha (Homo sapiens) (UniProt P19793). The test is described as follows: ATG_RXRa_TRANS: Attagene TRANS-FACTORIAL HepG2 Assay for human Retinoid X Receptor alpha (RXRa) (AID 2283012; active = hit-call score of the fitted dose curve at least 0.9, where 1 is the maximum). The procedure, abridged:
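HepG2 cells transiently transfected with GAL4-UAS reporter units and chimeric RXRa-Gal4 protein, treated 24 h. Reporter mRNA measured by RT-PCR, fluorescent labelling, HpaI digestion and capillary electrophoresis. Induction fitted against DMSO.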

Peroxisome proliferator-activated receptor gamma (Homo sapiens), sequence (P37231 whole entry, looked up): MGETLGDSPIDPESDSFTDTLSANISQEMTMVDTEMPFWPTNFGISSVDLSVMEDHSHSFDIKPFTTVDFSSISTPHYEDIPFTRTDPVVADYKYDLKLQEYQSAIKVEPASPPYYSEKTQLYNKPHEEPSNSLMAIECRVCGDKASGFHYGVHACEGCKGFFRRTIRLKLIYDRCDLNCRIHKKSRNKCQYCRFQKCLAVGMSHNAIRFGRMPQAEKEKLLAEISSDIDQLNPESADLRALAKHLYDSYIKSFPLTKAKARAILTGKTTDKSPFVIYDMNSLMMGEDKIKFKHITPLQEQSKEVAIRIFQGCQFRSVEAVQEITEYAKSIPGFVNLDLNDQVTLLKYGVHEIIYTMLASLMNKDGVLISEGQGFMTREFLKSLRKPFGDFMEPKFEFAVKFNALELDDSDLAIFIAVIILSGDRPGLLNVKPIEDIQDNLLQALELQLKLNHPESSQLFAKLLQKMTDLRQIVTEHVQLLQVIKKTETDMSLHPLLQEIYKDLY
E-selectin (Homo sapiens), sequence (P16581 whole entry, looked up): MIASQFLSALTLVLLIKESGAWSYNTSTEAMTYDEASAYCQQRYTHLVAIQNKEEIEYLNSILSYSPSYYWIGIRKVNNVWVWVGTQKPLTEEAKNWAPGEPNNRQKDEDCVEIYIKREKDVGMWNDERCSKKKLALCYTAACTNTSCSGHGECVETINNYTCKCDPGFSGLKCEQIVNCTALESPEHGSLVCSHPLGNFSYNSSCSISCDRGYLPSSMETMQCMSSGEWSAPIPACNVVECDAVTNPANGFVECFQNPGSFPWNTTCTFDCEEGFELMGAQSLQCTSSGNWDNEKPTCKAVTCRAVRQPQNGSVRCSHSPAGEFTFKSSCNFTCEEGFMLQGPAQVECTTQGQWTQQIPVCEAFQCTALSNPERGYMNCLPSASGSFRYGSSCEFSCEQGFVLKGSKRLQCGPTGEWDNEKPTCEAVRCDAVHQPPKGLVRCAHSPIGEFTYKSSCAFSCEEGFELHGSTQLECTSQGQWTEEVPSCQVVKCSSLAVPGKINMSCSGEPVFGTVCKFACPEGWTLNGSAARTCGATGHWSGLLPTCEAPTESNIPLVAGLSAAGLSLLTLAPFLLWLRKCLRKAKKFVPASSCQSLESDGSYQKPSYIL
human Thyroid Receptor alpha (THRa1), THRA (gene 7067), sequence (P10827 whole entry, looked up, the tested form may be a part): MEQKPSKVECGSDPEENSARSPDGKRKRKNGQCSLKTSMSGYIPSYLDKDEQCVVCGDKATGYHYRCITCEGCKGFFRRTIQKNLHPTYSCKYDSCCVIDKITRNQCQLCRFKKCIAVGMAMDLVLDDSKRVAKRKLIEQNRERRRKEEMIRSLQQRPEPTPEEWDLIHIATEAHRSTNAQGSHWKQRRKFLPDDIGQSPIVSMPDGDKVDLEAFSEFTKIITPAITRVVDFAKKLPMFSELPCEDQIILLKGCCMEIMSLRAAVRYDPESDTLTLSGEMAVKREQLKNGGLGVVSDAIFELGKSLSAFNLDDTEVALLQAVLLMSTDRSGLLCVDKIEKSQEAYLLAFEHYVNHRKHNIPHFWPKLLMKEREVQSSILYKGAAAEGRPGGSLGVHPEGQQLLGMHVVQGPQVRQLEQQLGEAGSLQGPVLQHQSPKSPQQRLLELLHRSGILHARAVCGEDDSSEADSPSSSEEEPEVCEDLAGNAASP
human Retinoid X Receptor beta (RXRb), RXRB (gene 6257), sequence (P28702 whole entry, looked up, the tested form may be a part): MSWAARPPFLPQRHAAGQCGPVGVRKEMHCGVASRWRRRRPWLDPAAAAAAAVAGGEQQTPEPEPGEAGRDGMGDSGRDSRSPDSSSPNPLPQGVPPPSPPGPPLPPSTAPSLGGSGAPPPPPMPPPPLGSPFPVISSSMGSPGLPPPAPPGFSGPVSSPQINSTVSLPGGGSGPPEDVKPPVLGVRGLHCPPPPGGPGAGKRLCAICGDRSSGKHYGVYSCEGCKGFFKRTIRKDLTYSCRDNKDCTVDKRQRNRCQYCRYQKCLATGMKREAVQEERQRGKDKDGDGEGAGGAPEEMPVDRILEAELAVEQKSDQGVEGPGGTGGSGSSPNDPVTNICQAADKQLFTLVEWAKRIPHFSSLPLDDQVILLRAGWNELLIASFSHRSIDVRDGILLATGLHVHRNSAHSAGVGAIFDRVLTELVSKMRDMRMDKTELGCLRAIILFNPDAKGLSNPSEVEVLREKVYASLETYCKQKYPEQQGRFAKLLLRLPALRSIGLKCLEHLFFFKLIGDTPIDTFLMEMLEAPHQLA
human RAR-related Orphan Receptor gamma (RORg), RORC (gene 6097), sequence (P51449 whole entry, looked up, the tested form may be a part): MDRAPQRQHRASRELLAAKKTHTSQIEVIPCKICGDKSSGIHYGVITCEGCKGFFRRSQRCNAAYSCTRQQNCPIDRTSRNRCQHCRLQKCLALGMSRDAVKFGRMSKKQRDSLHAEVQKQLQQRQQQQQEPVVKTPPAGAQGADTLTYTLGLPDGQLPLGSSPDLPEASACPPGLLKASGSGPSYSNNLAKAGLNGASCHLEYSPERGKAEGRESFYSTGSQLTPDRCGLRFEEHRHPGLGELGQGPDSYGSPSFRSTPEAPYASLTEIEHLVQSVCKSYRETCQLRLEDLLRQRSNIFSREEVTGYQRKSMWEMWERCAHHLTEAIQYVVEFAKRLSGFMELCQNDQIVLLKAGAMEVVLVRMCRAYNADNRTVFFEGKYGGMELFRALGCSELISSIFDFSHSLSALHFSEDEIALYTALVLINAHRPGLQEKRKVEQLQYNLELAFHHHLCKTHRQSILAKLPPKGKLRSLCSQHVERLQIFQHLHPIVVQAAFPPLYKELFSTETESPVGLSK
Nuclear receptor subfamily 1 group I member 2 (Homo sapiens), sequence (O75469 whole entry, looked up, the tested form may be a part): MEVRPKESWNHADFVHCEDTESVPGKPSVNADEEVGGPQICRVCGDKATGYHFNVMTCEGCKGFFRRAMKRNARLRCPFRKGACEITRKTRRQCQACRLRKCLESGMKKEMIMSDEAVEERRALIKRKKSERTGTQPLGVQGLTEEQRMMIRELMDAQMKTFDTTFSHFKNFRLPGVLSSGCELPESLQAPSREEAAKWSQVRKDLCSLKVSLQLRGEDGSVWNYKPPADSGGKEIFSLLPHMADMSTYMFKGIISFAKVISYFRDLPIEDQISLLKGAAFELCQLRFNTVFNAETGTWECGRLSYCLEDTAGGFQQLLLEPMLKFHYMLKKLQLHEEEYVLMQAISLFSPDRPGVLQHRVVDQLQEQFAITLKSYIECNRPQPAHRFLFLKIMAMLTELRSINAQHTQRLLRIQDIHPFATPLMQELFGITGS
Cellular tumor antigen p53 (Homo sapiens), sequence (P04637 whole entry, looked up): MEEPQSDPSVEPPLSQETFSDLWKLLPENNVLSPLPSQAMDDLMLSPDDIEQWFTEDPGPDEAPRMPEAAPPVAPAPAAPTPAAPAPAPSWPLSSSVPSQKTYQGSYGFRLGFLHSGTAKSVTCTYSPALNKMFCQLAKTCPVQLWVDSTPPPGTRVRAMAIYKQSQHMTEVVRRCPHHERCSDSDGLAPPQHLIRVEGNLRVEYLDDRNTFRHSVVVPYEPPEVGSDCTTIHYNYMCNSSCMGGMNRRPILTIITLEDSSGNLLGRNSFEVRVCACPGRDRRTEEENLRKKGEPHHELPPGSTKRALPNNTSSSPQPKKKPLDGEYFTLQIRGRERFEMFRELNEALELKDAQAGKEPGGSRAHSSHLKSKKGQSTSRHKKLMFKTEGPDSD
human Peroxisome Proliferator-activated Receptor alpha (PPARa), PPARA (gene 5465), sequence (Q07869 whole entry, looked up, the tested form may be a part): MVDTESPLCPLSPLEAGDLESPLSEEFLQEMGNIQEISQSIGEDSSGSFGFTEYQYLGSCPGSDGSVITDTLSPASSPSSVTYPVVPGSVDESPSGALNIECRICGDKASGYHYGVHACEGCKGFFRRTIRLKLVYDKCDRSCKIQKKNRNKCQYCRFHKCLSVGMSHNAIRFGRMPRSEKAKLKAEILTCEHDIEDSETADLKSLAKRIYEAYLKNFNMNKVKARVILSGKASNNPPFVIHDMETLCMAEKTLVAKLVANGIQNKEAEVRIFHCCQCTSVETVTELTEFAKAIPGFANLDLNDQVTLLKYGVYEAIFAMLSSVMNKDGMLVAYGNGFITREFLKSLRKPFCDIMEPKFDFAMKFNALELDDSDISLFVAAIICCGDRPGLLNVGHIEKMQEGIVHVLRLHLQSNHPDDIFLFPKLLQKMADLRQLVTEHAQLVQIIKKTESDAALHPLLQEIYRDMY
human RAR-related Orphan Receptor beta (RORb), RORB (gene 6096), sequence (Q92753 whole entry, looked up, the tested form may be a part): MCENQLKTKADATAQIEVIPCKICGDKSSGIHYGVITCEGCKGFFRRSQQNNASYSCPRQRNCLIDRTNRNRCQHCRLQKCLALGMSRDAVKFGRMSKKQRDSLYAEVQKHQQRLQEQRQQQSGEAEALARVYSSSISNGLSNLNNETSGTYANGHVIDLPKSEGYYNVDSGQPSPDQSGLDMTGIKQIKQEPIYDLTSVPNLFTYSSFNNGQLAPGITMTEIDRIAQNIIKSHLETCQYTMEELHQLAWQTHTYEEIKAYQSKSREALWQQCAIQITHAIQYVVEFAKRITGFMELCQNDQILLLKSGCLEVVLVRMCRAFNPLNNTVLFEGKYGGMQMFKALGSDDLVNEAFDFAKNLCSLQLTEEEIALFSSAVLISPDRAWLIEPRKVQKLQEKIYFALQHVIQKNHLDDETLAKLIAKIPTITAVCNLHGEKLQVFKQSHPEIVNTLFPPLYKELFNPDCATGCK
Retinoic acid receptor RXR-alpha (Homo sapiens), sequence (P19793 whole entry, looked up, the tested form may be a part): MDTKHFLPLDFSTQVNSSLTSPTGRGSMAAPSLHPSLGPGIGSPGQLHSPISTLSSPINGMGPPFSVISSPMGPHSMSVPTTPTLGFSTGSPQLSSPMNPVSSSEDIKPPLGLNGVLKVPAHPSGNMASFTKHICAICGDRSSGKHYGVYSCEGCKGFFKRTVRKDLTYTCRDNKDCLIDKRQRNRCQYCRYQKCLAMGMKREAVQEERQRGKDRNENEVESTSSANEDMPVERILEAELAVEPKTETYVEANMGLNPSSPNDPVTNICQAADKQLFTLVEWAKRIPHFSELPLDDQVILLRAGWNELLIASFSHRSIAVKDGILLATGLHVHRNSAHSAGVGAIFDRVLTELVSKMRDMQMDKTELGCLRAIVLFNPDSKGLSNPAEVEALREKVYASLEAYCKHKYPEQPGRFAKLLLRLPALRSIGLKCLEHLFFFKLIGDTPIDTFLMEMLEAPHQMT

For the compound `CC(=O)S[C@H](C(=O)N[C@H]1Cc2ccccc2[C@H]2CCC[C@@H](C(=O)O)N2C1=O)C(C)C`, the call in test [1], in test [2], in [3], in [4], in [5] and in [6] was inactive. Moreover, the outcome in [7], in [8], in test [9], in test [10], in test [11] and in test [12] was inactive.
Consider `Cc1cc(Cc2ccc(N)c(C)c2)ccc1N`, for which the compound was classed as inactive in test [1], in [2], in test [3], in test [4], in test [5] and in test [6]. In addition, the outcome in test [7], in [8], in test [10], in [13], in test [14] and in test [12] was inactive.
As for `Cc1cn([C@H]2C=C[C@@H](CO)O2)c(=O)[nH]c1=O`, the call in test [1], in test [3], in test [4], in [5], in test [6] and in [7] was inactive. For the same compound, the result in test [8], in [9], in [13] and in test [12] was inactive.
In the case of `N[C@@H](Cc1c[nH]c2ccccc12)C(=O)O`, the compound was called inactive in test [1], in test [3], in test [5], in [6], in test [15] and in test [7]. Further, the outcome in [8], in test [16], in test [13], in test [14], in test [17] and in test [11] was inactive. For the same compound, in test [12], the outcome was inactive.
For the compound `CC(=O)OCC(COC(C)=O)OC(C)=O`, the result in test [1], in test [3], in [5], in test [6], in [7] and in test [8] was inactive. The outcome in [18], in test [17], in test [11] and in [12] was inactive.
For `CC(C)NCC(O)c1ccc(O)c(O)c1` (stereo unspecified), the call in [1], in test [3], in [4], in [5], in [6] and in [7] was inactive. Further, the result in test [8], in test [13], in test [14] and in test [12] was inactive.
Take `O=C(O)CC(O)(CC(=O)O)C(=O)O`: the result in test [3], in test [4], in [5], in test [6], in test [7] and in [8] was inactive. In test [12], the result was inactive.
For orientation: AC50 means the concentration at which the activity in the assay is half-maximal. Consider `C/C=C/C=C/C(=O)O`, for which the compound was classed as inactive in [1], in test [3], in test [5], in test [6], in [7] and in test [8]. The outcome in test [9], in test [10], in [16], in test [13], in test [17] and in test [11] was inactive. The outcome in [12] was inactive. In [14], the AC50 was 41.5 µM (active).
For `CC(COCC(C)OC(=O)c1ccccc1)OC(=O)c1ccccc1` (stereo unspecified), the outcome in [1], in [3], in [4], in test [5], in test [6] and in test [15] was inactive. The outcome in test [7], in test [8], in [9], in [13], in [17] and in test [11] was inactive. Further, the outcome in test [12] was inactive.
